The list is not random: actives were taken first. Their share in the collection is about 3.5%.
Bead autofluor – flagged as autofluorescent in microsphere protease counterscreen | compound autofluorescence counterscreen, microsphere flow cytometry; stronger effect = higher value | fluorescence intensity (no concentration beside the values) | 360,000 compounds, 3.1% hits | AID 624483; in the data active = fluorescence intensity above about 16000; inconclusive = no clear call, values can overlap the other calls
Anthrax LF inh2 – blocks Bacillus anthracis lethal factor protease; 360,000 compounds, 0.12% hits; inhibition, % at 10 µM; P15917; multiplex microsphere protease cleavage assay, LF; also: plate controls were buffer without enzyme for full effect and enzyme alone for no effect
Target sequence (P15917 whole entry, looked up): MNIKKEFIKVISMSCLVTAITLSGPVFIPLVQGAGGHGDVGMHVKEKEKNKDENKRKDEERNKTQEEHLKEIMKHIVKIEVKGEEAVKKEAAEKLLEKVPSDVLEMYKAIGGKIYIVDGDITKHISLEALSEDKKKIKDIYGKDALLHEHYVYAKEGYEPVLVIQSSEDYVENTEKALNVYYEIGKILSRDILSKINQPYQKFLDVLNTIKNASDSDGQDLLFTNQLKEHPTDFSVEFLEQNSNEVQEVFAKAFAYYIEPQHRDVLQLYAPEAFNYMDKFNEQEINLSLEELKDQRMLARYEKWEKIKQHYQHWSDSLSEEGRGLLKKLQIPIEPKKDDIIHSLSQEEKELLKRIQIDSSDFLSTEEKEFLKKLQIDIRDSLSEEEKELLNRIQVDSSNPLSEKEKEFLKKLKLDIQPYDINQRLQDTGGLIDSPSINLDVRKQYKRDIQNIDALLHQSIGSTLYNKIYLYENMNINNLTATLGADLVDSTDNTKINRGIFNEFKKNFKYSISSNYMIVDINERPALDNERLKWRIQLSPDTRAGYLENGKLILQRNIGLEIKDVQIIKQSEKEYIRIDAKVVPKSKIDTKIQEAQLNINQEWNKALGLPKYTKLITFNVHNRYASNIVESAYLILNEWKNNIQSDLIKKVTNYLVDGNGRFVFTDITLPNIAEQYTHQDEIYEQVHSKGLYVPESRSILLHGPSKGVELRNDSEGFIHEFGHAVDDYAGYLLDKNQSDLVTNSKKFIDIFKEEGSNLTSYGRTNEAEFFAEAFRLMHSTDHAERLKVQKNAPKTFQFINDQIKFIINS
BoNT A protease – blocks Botulinum neurotoxin A light chain protease; multiplex microsphere protease substrate cleavage, flow cytometry; inhibition, % at 10 µM; 360,000 compounds, 0.17% hits; also: plate controls were buffer without enzyme for full effect and enzyme alone for no effect
BoNT F protease – blocks Botulinum neurotoxin F light chain protease | 360,000 compounds, 0.22% hits | Multiplex microsphere protease cleavage assay, flow cytometry | inhibition, % at 10 µM; in the data active = inhibition above about 35%, passing the limit was not always enough; inconclusive = no clear call, values can overlap the other calls; also: plate controls were buffer without enzyme for full effect and enzyme alone for no effect
Vc quorum ag – quorum light induction in luxS cqsA deficient V. cholerae. V. cholerae BH1578 lux reporter, luminescence, 6 h. activation, % at 18.7 µM. 350,000 compounds, 0.16% hits. AID 588436; in the data active = activation mostly above about 9.7%, no sharp cut-off; inconclusive = no clear call, values can overlap the other calls; inactive = mostly below about 3.7%
Starred values were filed as active, the others as inactive. Rule as the data show it, unless noted: active = inhibition above about 30%; inconclusive = no clear call, values can overlap the other calls; inactive = below that.

Screening COCCn1c(Cc2ccccc2)nnc1SCC(=O)N1CCCC1=O returned Bead autofluor 2952, Anthrax LF inh2 -14.1, BoNT A protease 0.1, BoNT F protease -4.2 and Vc quorum ag -8.1.
Screening Cn1c(COc2ccccc2)nnc1SCC(=O)Nc1ccc(N2CCOCC2)c(Cl)c1 returned Bead autofluor 17200*, Anthrax LF inh2 -4.3, BoNT A protease inconclusive, BoNT F protease -4.7 and Vc quorum ag inactive.
Screening CC1(C)CC(=O)C(C=NCCN2CCN(C(=O)Cc3ccc(F)cc3)CC2)=C(O)C1 returned Bead autofluor 19988*, Anthrax LF inh2 3.3, BoNT A protease -1.0, BoNT F protease 0.2 and Vc quorum ag inactive.
`O=C(CSc1ccccn1)N1CCN(c2ccccc2)CC1` gave Bead autofluor 16913*, Anthrax LF inh2 -1.9, BoNT A protease -3.3, BoNT F protease -1.9 and Vc quorum ag -0.9.
CCOC(=O)CSc1nc2cc(C(=O)NCC3CCCO3)ccc2c(=O)n1Cc1ccco1 (configuration not stated) was read as Bead autofluor 22243*, Anthrax LF inh2 -3.8, BoNT A protease 1.1, BoNT F protease 1.7 and Vc quorum ag 5.9.
`COc1ccc(S(=O)(=O)N2CCN(CC(=O)Nc3sccc3C(N)=O)CC2)cc1OC` gave Bead autofluor 8886, Anthrax LF inh2 4.0, BoNT A protease 1.6, BoNT F protease 2.7 and Vc quorum ag -2.1.
For C#CCOC(=O)c1csc2nnsc12 the results were Bead autofluor 21747*, Anthrax LF inh2 -3.0, BoNT A protease inconclusive, BoNT F protease 2.0 and Vc quorum ag -0.1.
Screening CC(=O)c1nnn(-c2nc(N)nc(N(c3ccccc3)c3ccccc3)n2)c1C returned Bead autofluor 22006*, Anthrax LF inh2 -1.9, BoNT A protease inconclusive, BoNT F protease -0.7 and Vc quorum ag -1.4.
CN1CCN(c2ncnc3c2ncn3[C@H]2CN(Cc3ccco3)C[C@@H](CO)O2)CC1 was read as Bead autofluor 3732, Anthrax LF inh2 1.4, BoNT A protease 0.6, BoNT F protease 4.0 and Vc quorum ag inactive.
For Cc1cc(C)cc(NC(=O)Nc2ccccc2N2CCCCC2)c1 the results were Bead autofluor 4345, Anthrax LF inh2 1.6, BoNT A protease 0.3, BoNT F protease -4.8 and Vc quorum ag -0.3.
For CC1([N+](=O)[O-])COP(=O)(Nc2ccc(Cl)cc2)OC1 (configuration not stated) the results were Bead autofluor 3550, Anthrax LF inh2 -2.1, BoNT A protease 0.6, BoNT F protease -0.1 and Vc quorum ag 1.1.
CN(C(=O)c1cccc(NC(=O)Cc2ccc(NC(=O)C3CCN(C(=O)c4ccccc4)CC3)cc2)c1)C1CCCC1 was read as Bead autofluor 2864, Anthrax LF inh2 -2.8, BoNT A protease 0.1, BoNT F protease -4.1 and Vc quorum ag inactive.
`O=[N+]([O-])c1cc(/C=N/O)ccc1Sc1ccccc1` gave Bead autofluor 3287, Anthrax LF inh2 -4.6, BoNT A protease -0.3, BoNT F protease -7.7 and Vc quorum ag -5.6.
O=C(COC(=O)C1CCN(S(=O)(=O)c2cccs2)CC1)NCc1ccc(F)cc1 was read as Bead autofluor 2344, Anthrax LF inh2 -0.9, BoNT A protease 1.4, BoNT F protease 25.5 and Vc quorum ag -0.5.
`Cc1cc(C)n(-c2cccc(CN(C)Cc3nc(-c4cnccn4)no3)c2)n1` gave Bead autofluor 4538, Anthrax LF inh2 -2.5, BoNT A protease 0.5, BoNT F protease 6.9 and Vc quorum ag inactive.
`O=C(Nc1ccn(Cc2ccccc2F)n1)c1ccc(COc2ccccc2Cl)cc1` gave Bead autofluor 19484*, Anthrax LF inh2 -2.6, BoNT A protease 1.4, BoNT F protease -1.9 and Vc quorum ag -3.2.
`CC(C)(C)NC(=O)CN(C(=O)c1snc(C(=O)NC2CCCCC2)c1N)c1ccccc1F` gave Bead autofluor 4062, Anthrax LF inh2 2.1, BoNT A protease 3.5, BoNT F protease 9.1 and Vc quorum ag -0.3.
Screening O=C(C[n+]1cc(Br)cc2ccccc21)c1ccc(Cl)cc1 returned Bead autofluor 6803, Anthrax LF inh2 20.4, BoNT A protease 103.8*, BoNT F protease 31.9 and Vc quorum ag inactive.
CC1(C)CC(NC(=O)c2sc3cc(Cl)ccc3c2Cl)CC(C)(C)N1 was read as Bead autofluor 4898, Anthrax LF inh2 -2.0, BoNT A protease -0.9, BoNT F protease -0.7 and Vc quorum ag -0.5.
For CC1(C)C(CSc2nc3ccccc3[nH]2)C1(Cl)Cl (configuration not stated) the results were Bead autofluor 2269, Anthrax LF inh2 -0.2, BoNT A protease -0.2, BoNT F protease -0.2 and Vc quorum ag inactive.
For Nc1ccc(C(=O)c2ccc3c(c2)OCCO3)cc1N the results were Bead autofluor 21110*, Anthrax LF inh2 -0.3, BoNT A protease 0.1, BoNT F protease -6.0 and Vc quorum ag -1.0.
Screening Cc1cccc(C(=O)NCC(=O)NC2CCC(C)CC2)c1 (configuration not stated) returned Vc quorum ag -0.3.
For CC(=O)n1cc(C2C(=O)CC(C)(C)CC2=O)c2ccccc21 the results were Bead autofluor 21921*, Anthrax LF inh2 -2.1, BoNT A protease 2.9, BoNT F protease 5.9 and Vc quorum ag -5.9.
Screening Cn1cc(C(=O)C(=O)NC2CCCCC2)c2ccccc21 returned Bead autofluor 6517, Anthrax LF inh2 -4.7, BoNT A protease -1.4, BoNT F protease -11.5 and Vc quorum ag 80.1*.
O=C(c1sc2ccccc2c1Cl)N1CCC2(CC1)OCCO2 was read as Bead autofluor 21877*, Anthrax LF inh2 -2.7, BoNT A protease inconclusive, BoNT F protease -5.9 and Vc quorum ag inactive.
Screening CCCCC(=O)NCCc1ccc(S(N)(=O)=O)cc1 returned Bead autofluor 16934*, Anthrax LF inh2 -1.6, BoNT A protease -0.6, BoNT F protease -1.9 and Vc quorum ag -5.3.
`CCCN(CCO)Cc1ccc(Cl)c(Cl)c1` gave Bead autofluor 7961, Anthrax LF inh2 -2.4, BoNT A protease -0.5, BoNT F protease 3.8 and Vc quorum ag -0.4.
`CS(=O)(=O)N(CC(=O)Nc1ccc2c(c1)OCCO2)Cc1ccccc1` gave Bead autofluor 21816*, Anthrax LF inh2 -0.1, BoNT A protease 1.5, BoNT F protease 0.3 and Vc quorum ag -0.2.
Cc1ccccc1C(=O)c1cn[nH]c1-c1ccccc1O was read as Bead autofluor 3881, Anthrax LF inh2 -0.6, BoNT A protease -2.1, BoNT F protease -6.9 and Vc quorum ag -0.5.
`CCOc1ccccc1OCC(=O)Nc1ccc(Cl)cc1C(=O)c1ccccc1` gave Bead autofluor 2317, Anthrax LF inh2 -3.3, BoNT A protease 0.5, BoNT F protease -4.7 and Vc quorum ag inactive.
For COC(=O)c1cccc(NC(=O)c2ccc(S(=O)(=O)N3CCN(C)CC3)cc2)c1 the results were Bead autofluor 23982*, Anthrax LF inh2 -0.4, BoNT A protease -4.4, BoNT F protease -9.5 and Vc quorum ag 3.0.
Screening Cc1sc2ncnc(N3CCC(C(=O)NNC(=O)COc4cccc(C(F)(F)F)c4)CC3)c2c1C returned Bead autofluor inconclusive, Anthrax LF inh2 -4.2, BoNT A protease -1.2, BoNT F protease 3.6 and Vc quorum ag -0.7.
Screening Nc1nc(Cl)cc(N2CCC(c3cc(-c4ccc(Cl)cc4Cl)n[nH]3)CC2)n1 returned Bead autofluor 21717*, Anthrax LF inh2 -2.6, BoNT A protease -2.1, BoNT F protease -6.0 and Vc quorum ag inactive.
`NC(=O)c1sc2nc(N3CCCCC3)c3c(c2c1N)CCCC3` gave Bead autofluor 16416*, Anthrax LF inh2 3.5, BoNT A protease 0.1, BoNT F protease -2.6 and Vc quorum ag -2.9.
For O=c1ccccn1Cc1c(Cl)cccc1Cl the results were Bead autofluor 23028*, Anthrax LF inh2 -0.6, BoNT A protease inconclusive, BoNT F protease 4.2 and Vc quorum ag -2.4.

Screening data from PubChem.
